Assay results reported in PubChem BioAssay AID1159580 (chemical genetic matrix, 2015).
Several values for one entry are separate records, joined by “and”; a condition that tells them apart may be missing. Equal entries are not always repeated. The whole screen tested about 5,500 compounds, of which about 2,000 (36%) were called active. Roughly 18% stayed inconclusive and do not appear here. Cut-off read from the data, not from the text of the source: active = normalized growth mostly below about 0.91 (no sharp cut-off); inconclusive = no clear call, values can overlap the other calls; inactive = mostly above about 0.92. This is one part of the list.

Assay: chemical genetic growth profiling, strain panel (AID 1159580);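 note: tested at 20 µM; growth read once vehicle control cultures reached saturation at 30 °C; 1 = growth at the plate median or of vehicle wells; lower values mean less growth of the strain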
Details: S. cerevisiae deletion strains, growth OD

Measured: normalized growth

COC(=O)C[C@H]1C(C)(C)[C@@H](OC(C)=O)[C@@H]2CC3=C4CC(=O)O[C@@H](c5ccoc5)[C@]4(C)CCC3[C@@]1(C)C2=O (stereo partly specified)
inactive: locus YAL021C, strain ccr4, stronger effect = lower value 1.04 | locus YAL026C, strain drs2, stronger effect = lower value 0.998 | locus YAL030W, strain snc1, stronger effect = lower value 0.996 | locus YBL061C, strain skt5, stronger effect = lower value 0.991 | locus YBR009C, strain hhf1, stronger effect = lower value 1 | locus YBR021W, strain FUR4, stronger effect = lower value 1.01 | locus YBR023C, strain chs3, stronger effect = lower value 1 | locus YBR171W, strain sec66, stronger effect = lower value 0.996 | locus YBR229C, strain ROT2, stronger effect = lower value 0.997 | locus YBR231C, strain swc5, stronger effect = lower value 0.971 | locus YBR279W, strain paf1, stronger effect = lower value 0.999 | locus YCL011C, strain gbp2, stronger effect = lower value 1.01 | locus YCL016C, strain dcc1, stronger effect = lower value 1.01 | locus YCL029C, strain bik1, stronger effect = lower value 0.998 | locus YCL061C, strain MRC1, stronger effect = lower value 0.999 | locus YCL069W, strain vba3, stronger effect = lower value 0.984 | locus YCR088W, strain abp1, stronger effect = lower value 0.995 | locus YDL005C, strain med2, stronger effect = lower value 0.991 | locus YDL035C, strain GPR1, stronger effect = lower value 0.986 | locus YDL040C, strain nat1, stronger effect = lower value 0.995 | locus YDL074C, strain BRE1, stronger effect = lower value 0.996 | locus YDL101C, strain DUN1, stronger effect = lower value 1.02 | locus YDL185W, strain tfp1, stronger effect = lower value 1.01 | locus YDL192W, strain arf1, stronger effect = lower value 0.998 | locus YDR001C, strain nth1, stronger effect = lower value 0.997 | locus YDR069C, strain doa4, stronger effect = lower value 0.982 | locus YDR101C, strain arx1, stronger effect = lower value 0.976 | locus YDR137W, strain rgp1, stronger effect = lower value 0.997 | locus YDR159W, strain sac3, stronger effect = lower value 0.962 | locus YDR162C, strain NBP2, stronger effect = lower value 0.983 | locus YDR195W, strain ref2 0.938 | locus YDR297W, strain sur2, stronger effect = lower value 0.983 | locus YDR318W, strain mcm21, stronger effect = lower value 0.998 | locus YDR334W, strain swr1, stronger effect = lower value 0.99 | locus YDR335W, strain msn5, stronger effect = lower value 1 | locus YDR388W, stronger effect = lower value 1.01 | locus YDR392W, strain spt3, stronger effect = lower value 0.963 | locus YDR502C, strain sam2, stronger effect = lower value 1 | locus YEL003W, strain gim4, stronger effect = lower value 0.978 | locus YEL037C, strain rad23, stronger effect = lower value 0.989 | locus YEL061C, strain CIN8 (second series), stronger effect = lower value 0.99 | locus YER015W, strain faa2, stronger effect = lower value 1 | locus YER016W, strain bim1, stronger effect = lower value 0.995 | locus YER110C, stronger effect = lower value 1 | locus YER111C, strain swi4, stronger effect = lower value 1 | locus YER155C, strain BEM2 (second series), stronger effect = lower value 1.01 | locus YER155C, strain BEM2, stronger effect = lower value 0.997 | locus YER167W, strain BCK2, stronger effect = lower value 0.998 | locus YFR010W, strain ubp6, stronger effect = lower value 0.976 | locus YGL078C, strain dbp3, stronger effect = lower value 1.01 | locus YGL086W, strain mad1, stronger effect = lower value 1.01 | locus YGL167C, strain pmr1, stronger effect = lower value 1.01 | locus YGL173C, strain kem1, stronger effect = lower value 0.989 | locus YGL227W, strain vid30, stronger effect = lower value 0.993 | locus YGL240W, strain doc1, stronger effect = lower value 1 | locus YGL248W, strain PDE1, stronger effect = lower value 1 | locus YGL253W, strain hxk2, stronger effect = lower value 0.913 | locus YGR078C, strain PAC10, stronger effect = lower value 1.01 | locus YGR135W, strain pre9, stronger effect = lower value 1.02 | locus YGR252W, strain gcn5, stronger effect = lower value 1.01 | locus YHR013C, strain ard1, stronger effect = lower value 1.01 | locus YHR027C, strain rpn1, stronger effect = lower value 1 | locus YHR030C, strain SLT2, stronger effect = lower value 1 and 0.993 | locus YHR079C, strain IRE1 (second series), stronger effect = lower value 0.996 | locus YHR079C, strain IRE1, stronger effect = lower value 0.992 | locus YHR094C, strain hxt1, stronger effect = lower value 1 | locus YHR129C, strain ARP1, stronger effect = lower value 1.01 | locus YHR142W, strain chs7, stronger effect = lower value 0.988 | locus YHR200W, strain rpn10, stronger effect = lower value 1.01 | locus YIL066C, strain RNR3, stronger effect = lower value 1.01 | locus YIL073C, strain SPO22, stronger effect = lower value 1.02 | locus YIL125W, strain kgd1, stronger effect = lower value 0.993 | locus YIR030C, strain dcg1, stronger effect = lower value 1 | locus YJL092W, strain hpr5, stronger effect = lower value 0.996 | locus YJL095W, strain BCK1 (second series), stronger effect = lower value 1.01 | locus YJL095W, strain BCK1, stronger effect = lower value 1.04 and 0.984 | locus YJL115W, strain asf1, stronger effect = lower value 0.997 | locus YJL129C, strain trk1, stronger effect = lower value 0.952 | locus YJL134W, strain LCB3, stronger effect = lower value 0.998 | locus YJL154C, strain vps35, stronger effect = lower value 0.998 | locus YJL164C, strain tpk1, stronger effect = lower value 1.03 | locus YJL166W, strain qcr8, stronger effect = lower value 1 | locus YJL168C, strain set2, stronger effect = lower value 0.995 | locus YJL187C, strain SWE1 (second series), stronger effect = lower value 1.03 | locus YJL187C, strain SWE1, stronger effect = lower value 1.01 | locus YJR043C, strain POL32, stronger effect = lower value 0.987
